Reference: PubChem BioAssay (NCI)
Compounds without any hit were thinned out: in the full panel of roughly 83,000, 20% have a hit.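 Each cell line was grown in a 96-well plate and treated with one concentration of compound for 48 hours. Values below 10 were considered active.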 Active and inactive are the calls of the source.

Key:
Assay in all cases: NCI-60 one-dose screen, 48 h (100 = growth as untreated, 0 = no growth, -100 = all killed)
Conditions in all cases: 10 µM unless noted
[1] = system: HCT-15 colon
[2] = system: HT29 colon
[3] = system: SNB-75 CNS
[4] = system: SNB-19 CNS
[5] = system: U251 CNS
[6] = system: PC-3 prostate
[7] = system: SK-MEL-5 melanoma
[8] = system: UACC-62 melanoma
[9] = system: LOX IMVI melanoma
[10] = system: SK-MEL-28 melanoma

Measured: growth

CSc1ccc(N=C=C(c2ccccc2)c2ccccc2)cc1
inactive: [1] 87.3% | [2] 87.3% | [3] 84.7% | [4] 91.7% | [5] 86.4% | [6] 84.6% | [7] 99.6% | [8] 83.1% | [9] 70.2% | [10] 99.2%

CC1=C(NCCN2CCCC2)C(=O)c2c(OCc3cccc(Cl)c3)cccc2C1=O
inactive: [1] 57.1% | [2] 26.1% | [3] 75.1% | [4] 99.4% | [5] 61.7% | [6] 69.9% | [7] 67.1% | [8] 93.7% | [9] 36.1%
active: [10] -8.01%

CC(=O)C1=C(O)C=C2Oc3c(C(=O)/C=C/c4cc(C(F)(F)F)cc(C(F)(F)F)c4)c(O)c(C)c(O)c3[C@]2(C)C1=O
active: [1] -73% | [2] -42.4% | [3] -28.3% | [4] -17.5% | [5] -48.1% | [6] -8.91% | [7] -93.9% | [8] -64.8% | [9] -85.4% | [10] -72.4%

COc1ccc2nc3cc(Cl)ccc3c(N3CCN(c4ccnc(N5CCOCC5)n4)CC3)c2c1
inactive: [3] 66.8% | [4] 95.5% | [5] 64.2% | [6] 67.2% | [7] 88.4% | [8] 91.9% | [10] 35.9%
active: [1] 8.96% | [2] -18.2% | [9] -59%

O=C(O)c1ccccc1Nc1cccc(S(F)(F)(F)(F)F)c1
inactive: [1] 94.7% | [2] 84.2% | [3] 91.3% | [4] 98.7% | [5] 85.7% | [6] 95.9% | [7] 95.6% | [8] 93.7% | [9] 92.4% | [10] 108%

CC(C)Oc1nc2c(c(=O)n(C)c(=O)n2C)n1C
inactive: [1] 106% | [2] 96.6% | [3] 88% | [4] 96.4% | [5] 99.7% | [6] 90.7% | [7] 104% | [8] 96.5% | [9] 98.9% | [10] 105%

CC1=C(NCCN2CCCC2)C(=O)c2c(OCc3ccc(C(F)(F)F)cc3)cccc2C1=O
inactive: [1] 70.9% | [2] 42.4% | [3] 82.1% | [4] 95.3% | [5] 69.9% | [6] 47.4% | [7] 85.2% | [8] 99.9% | [9] 68.4% | [10] 54.6%

CC(C)c1c(C(=O)Nc2ccccc2)c(-c2ccccc2)c(-c2ccc(F)cc2)n1CC[C@@H]1CC=CC(=O)O1
active: [1] -42.7% | [2] -35.6% | [3] -25% | [6] -39.2% | [9] -75.4% | [10] -57.1%
inactive: [4] 14.2% | [7] 21.7% | [8] 18.9%

O=C(Nc1cccc2[nH]c(C(F)(F)F)nc12)c1ccc(Br)cc1F
inactive: [1] 28.5% | [2] 61.9% | [3] 60.8% | [4] 29.7% | [5] 18.9% | [9] 35.9% | [10] 62.9%
active: [7] -32.8% | [8] -1.06%

COc1cc(-c2c3sc(=O)[nH]c3nc3c2c(=O)[nH]n3C(C)C)cc2c1OCO2
inactive: [1] 101% | [2] 103% | [3] 85.2% | [4] 107% | [5] 103% | [6] 117% | [7] 96.9% | [8] 105% | [10] 99.2%

CC[C@H](Nc1nc(N)nc(C)c1C#N)c1nc2cccc(NCc3ccc(C(=O)NO)cc3)c2c(=O)n1-c1ccccc1
inactive: [1] 38.7% | [3] 14.3%
active: [2] 3.55% | [4] 7.28% | [6] 5.79% | [7] -13.2% | [8] -28.6% | [9] -52.6% | [10] -0.295%

Nc1nc(-c2ccc(F)cc2)cc(-c2cnn(-c3ccccc3)n2)n1
inactive: [1] 95.4% | [2] 93.5% | [3] 100% | [4] 104% | [6] 114% | [7] 104% | [8] 91.1% | [9] 97.2% | [10] 107%

N#CC1=C(N)Oc2c(ccc3ccccc23)C1c1cccs1 (stereo not drawn)
inactive: [1] 13.5% | [4] 49.7% | [5] 13.3% | [6] 22.5% | [8] 29.3% | [10] 41.1%
active: [2] 5.33% | [3] 4.67% | [7] -35.9%

Oc1ccccc1/C=N/Nc1ccc2ccccc2n1
inactive: [1] 25.2% | [2] 48.9% | [3] 31.9% | [4] 67.6% | [6] 57.3% | [7] 51.3% | [8] 40.6% | [9] 42.3% | [10] 74.1%

NCc1cn2cc(Cl)sc2n1
inactive: [1] 98.6% | [2] 105% | [3] 92.6% | [4] 112% | [5] 93.2% | [6] 92.3% | [7] 103% | [8] 110% | [10] 104%

O=c1c2cccc3c(Nc4c(F)cccc4F)ccc(c32)c2nc3ccccc3n12
inactive: [1] 75.5% | [2] 93.4% | [3] 80% | [4] 103% | [6] 84.5% | [7] 81.8% | [8] 86.9% | [9] 86.9% | [10] 109%

COc1cc(C2CC(=O)Nc3c2cnn3Cc2ccco2)cc2c1OCCO2 (stereo not drawn)
inactive: [1] 64.9% | [2] 88.8% | [3] 77.5% | [4] 97.9% | [5] 84.6% | [6] 97.6% | [7] 75.5% | [8] 75.8% | [10] 75.7%

COC(=O)C12C3C(=O)N(c4ccc(OC)cc4)C(=O)C3C(c3cn(-c4ccccc4)nc3C)N1[C@H](c1cn(-c3ccccc3)nc1C)[C@@H]1C(=O)N(c3ccc(OC)cc3)C(=O)[C@@H]12 (stereo partly drawn)
inactive: [1] 101% | [2] 103% | [3] 89.9% | [4] 91.1% | [5] 93.9% | [6] 87% | [7] 99.7% | [8] 96.8% | [10] 105%

O=c1c2cccc3c(NC4CCCCC4)ccc(c32)c2nc3ccccc3n12
inactive: [1] 74.8% | [2] 76.8% | [3] 83% | [4] 89.4% | [6] 80% | [7] 66.1% | [8] 82.8% | [9] 73.4% | [10] 92.1%

CCOc1ccc(Nc2nc(-c3c(C)nc4ncccn34)cs2)cc1
active: [2] 4.76% | [5] 4.82% | [7] -11.6%
inactive: [1] 15.4% | [3] 22.9% | [4] 33.4% | [8] 10.6% | [9] 23.1% | [10] 39%

COc1cc(C2C(C(=O)c3cccs3)=C(O)C(=O)N2CCN2CCOCC2)cc(OC)c1OC (stereo not drawn)
inactive: [1] 102% | [2] 103% | [3] 91.6% | [4] 103% | [5] 94.7% | [6] 95.4% | [7] 96.1% | [8] 106% | [10] 104%

CC#Cc1nc2ccccc2c(=O)[nH]1
inactive: [2] 51.2% | [4] 123% | [6] 61.4% | [8] 50.1% | [10] 54.3%
active: [1] 3.71% | [3] -2.64% | [7] -10% | [9] -60.1%

COc1ccc(C(=O)c2sc3nc4c(c(C(F)(F)F)c3c2N)CN(C(C)=O)CC4)cc1OC
inactive: [1] 84.7% | [2] 95% | [3] 74.6% | [4] 95.8% | [5] 78.3% | [7] 77.6% | [8] 83.6% | [9] 78.4% | [10] 93.4%

COc1ccc(C(=O)c2sc3nc(-c4ccccc4OC)ccc3c2N)cc1OC
active: [7] 8.53%
inactive: [1] 58.5% | [2] 56.2% | [3] 73.2% | [4] 78.2% | [5] 63.2% | [6] 30.9% | [8] 67.8% | [10] 88.8%

CCN(CC)CCCC(C)N/C(=C1\C(=O)NC(=O)\C1=C(/NC(C)CCCN(CC)CC)c1cccc(OC)c1)c1cccc(OC)c1 (stereo not drawn)
active: [1] 5.33% | [2] -54.8% | [6] -3.13% | [7] -91% | [8] -14.7% | [9] -68.5% | [10] -83%
inactive: [3] 30.5% | [4] 23.6%

CN1C2CCC1/C(=C\c1ccc(Cl)cc1)C1=C2[C@@H](c2ccc(Cl)cc2)C(C#N)=C(N)O1 (stereo partly drawn)
inactive: [1] 71.9% | [2] 65.2% | [3] 92.4% | [4] 99.8% | [6] 82.4% | [7] 88.9% | [8] 75.7% | [9] 91.7% | [10] 80%

CN1CCCCC1CCN1c2ccccc2Sc2ccc(Br)cc21 (stereo not drawn)
active: [3] 3.86%
inactive: [1] 54.6% | [2] 29.8% | [4] 97.4% | [6] 56.2% | [7] 60.3% | [8] 76.8% | [9] 60% | [10] 68.6%

COc1ccc(-c2cnoc2-c2cc(OC)c3c(c2)OCCO3)cc1
inactive: [3] 13.2% | [4] 29.5% | [8] 13.4% | [9] 17.4% | [10] 50.9%
active: [1] 4.48% | [2] 1.26% | [5] -17% | [7] -27.8%

O=C1Nc2ccccc2C12CC(c1ccccc1)=NN2 (stereo not drawn)
active: [2] 8.14%
inactive: [1] 33% | [3] 38.4% | [4] 68.7% | [6] 48.2% | [7] 30.5% | [8] 46.7% | [9] 48.4% | [10] 56.8%
